The sample as a whole holds a higher share of hits than the screen did.
Giardia FBPA inh: qHTS Assay for Inhibitors of Fructose-1,6-bisphosphate Aldolase from Giardia Lamblia; A8B2U2; purified Giardia FBPA; Potency, µM (titrated, usually from 59.6 µM), for the others: at the top dose activity, negative = inhibition, most hits filed as inhibitors; 290,000 compounds, 0.71% hits; AID 2451, 2010; note: potency is the fitted concentration of half-maximal effect; % is set by controls: 0 for no effect and ±100 for the full control effect; nearly all actives have a fitted effect of over 55% in size
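40 nM FBPA preincubated 10 min at RT with compound (up to 57.5 uM final), then substrate plus GAPDH/TPI/NAD/arsenate coupling and diaphorase/resazurin added. Fluorescence read after 20 min at RT, 525/598 nm.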
Shiga toxin inh: A qHTS for Small Molecule Inhibitors of Shiga Toxin; Vero cells, Shiga toxin protein synthesis inhibition reporter; inhibition, % at 38.7 µM; 290,000 compounds, 9.2% hits; in the data active = inhibition mostly above about 28%, no sharp cut-off; inactive = mostly below about 43%; note: 0% is about no effect
Cycloheximide cs: Cycloheximide Counterscreen for Small Molecule Inhibitors of Shiga Toxin. cell reporter, cycloheximide protein synthesis inhibition counterscreen. max response, %. 300,000 compounds, 12% hits; in the data active = max response mostly above about 13%, no sharp cut-off; inactive = mostly below about 14%; note: read at 38.3 µM for the half of the compounds with a filed dose; 0% is about no effect
Tb PYK inh: qHTS of Trypanosoma Brucei Inhibitors. 410,000 compounds, 0.12% hits. TbPYK enzyme, Kinase-Glo Plus ATP luminescence, 45 min. Potency, µM (doses to about 76.8 µM), without a hit: at the top dose activity, negative = inhibition, hits mostly inhibitors; note: potency is the fitted concentration of half-maximal effect; % is set by controls: 0 for no effect and ±100 for the full control effect; nearly all actives have a fitted effect of over 50% in size
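Screened from lowest to highest concentration, compounds were pinned into TbPYK/substrate mixtures, and ADP (130 uM final) was added. Plates sat at room temperature for 45 min prior to Kinase-Glo Plus detection by luminescence.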
RE007 growth inh: qHTS Assay for Inhibitors of the HIV-1 protein Vpr | S. pombe RE007 Vpr strain, BacTiter-Glo ATP luminescence, 24 h | 360,000 compounds, 0.21% hits | AID 651644, 2012 | Potency, µM (series often up to 92.2 µM), inactives show at the top dose activity change, negative = less growth, usual class: inhibitors; active = well fitted falling curve with a large enough effect; note: potency is the fitted concentration of half-maximal effect; % is set by controls: 0 for no effect and ±100 for the full control effect; nearly all actives have a fitted effect of over 50% in size
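Fission yeast RE007 carrying one integrated HIV-1 vpr copy, seeded at OD 0.01 in PMG+AL medium with 23 nL pinned compound. Grown 24 h at 30 degrees; viability read by BacTiter-Glo luminescence after 5 min.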
LmPK inh: qHTS Assay for Inhibitors of Leishmania Mexicana Pyruvate Kinase (LmPK) | Q27686 | purified LmPK, Kinase-Glo ATP luminescence, 1 h | Potency, µM (top dose mostly 57.5 µM), for inactives: top-dose activity change, negative = inhibition, actives largely listed as inhibitors | 290,000 compounds, 0.37% hits; note: potency is the fitted concentration of half-maximal effect; % is set by controls: 0 for no effect and ±100 for the full control effect
Target sequence (Q27686 whole entry, looked up): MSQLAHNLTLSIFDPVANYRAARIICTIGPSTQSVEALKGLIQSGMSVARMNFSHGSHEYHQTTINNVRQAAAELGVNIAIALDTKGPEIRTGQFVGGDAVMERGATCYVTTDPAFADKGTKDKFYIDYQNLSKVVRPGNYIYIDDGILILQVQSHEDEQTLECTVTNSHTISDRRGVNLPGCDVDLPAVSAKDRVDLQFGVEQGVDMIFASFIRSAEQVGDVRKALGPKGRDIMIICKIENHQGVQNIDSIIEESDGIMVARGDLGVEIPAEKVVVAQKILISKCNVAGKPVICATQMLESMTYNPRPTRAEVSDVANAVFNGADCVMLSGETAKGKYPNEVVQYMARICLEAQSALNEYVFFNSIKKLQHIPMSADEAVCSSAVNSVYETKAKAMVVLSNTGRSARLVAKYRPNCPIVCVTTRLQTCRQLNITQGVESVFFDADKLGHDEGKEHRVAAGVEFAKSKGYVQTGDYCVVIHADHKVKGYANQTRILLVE
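qHTS format; LmPK 0.1 nM; substrates PEP 0.5 mM and ADP 0.1 mM. One-hour room-temperature incubation, then coupled luciferase luminescence; 0.5 nM enzyme wells mark activation.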
An asterisk follows results filed as active; i = inactive; ? = inconclusive; . = not tested or not shown; [ ] = another dose, or the depositor's remark. Unless noted, calls come from the whole dose curve; as a rule, active = well fitted curve in the direction sought with a large enough effect; inconclusive = small, poorly fitted or top-dose-only effect, or another doubt; inactive = no such curve, though single readings can be large; an effect the other way counts as inactive or inconclusive.

SMILES	Giardia FBPA inh	Shiga toxin inh	Cycloheximide cs	Tb PYK inh	RE007 growth inh	LmPK inh
CCNCCCNCCCCNCCCNCC	2%	.	.	.	.	.
Cc1cccc(NC(=S)NC(=O)c2oc3ccccc3c2C)n1	-6%	56*	38*	12%	1%	5%
N#CC(C#N)=c1ccc2c(c1)NC1(CCCCC1)N=2	?	65*	37*	?	?	14µM*
Cc1ccc(S(=O)(=O)C(CNC(=O)c2ccccc2F)c2cccs2)cc1 (configuration not stated)	.	.	.	4%	.	.
Cc1cccc(-c2noc(-c3cccnc3NCc3ccco3)n2)c1	.	.	.	-4%	.	.
Clc1ccccc1CSc1nc(NCCc2ccccc2)c2ccccc2n1	.	.	.	0%	.	.
COc1ccc(C(=O)/C=C/Nc2ccc([N+](=O)[O-])cc2C)cc1OC	2%	14	5	-5%	0%	-3%
CC1CCN(S(=O)(=O)c2ccc(C(=O)Nc3ccccn3)cc2)CC1	.	.	.	-2%	4%	.
Cc1ccc(OCCOCCn2ccnc2)c(Br)c1	-29%	75	31*	-7%	9%	-2%
C/C(=N/NS(=O)(=O)c1ccc(Cl)cc1)c1cccc(NC(=O)c2ccc(Cl)cc2Cl)c1	3%	84*	33*	-21%	-1%	1%
Cc1cccc(NC(=O)Nc2ccc(C#N)cc2)n1	-9%	17	18*	4%	-3%	1%
CCn1c(=O)cc(SCC(=O)NCc2ccccc2OC)c2ccccc21	.	.	.	3%	.	.
COc1ccc2sc(N(CCN(C)C)C(=O)c3ccc4ccccc4c3)nc2c1	-27%	21	21*	4%	-10%	2%
Cc1cc2ccccc2n1CCNC(=O)c1cccs1	-13%	32*	17*	-14%	-4%	1%
O=C(Nc1ccc2c(c1)OCCO2)C(CCc1ccccc1)N1CCC(Cc2ccccc2)CC1 (configuration not stated)	.	.	.	-5%	1%	.
Oc1ccc(Br)cc1C=Nc1ccc(Cl)cc1	-4%	13	3	2%	-3%	-5%[11.5 µM]
O=Cc1ccc(OC2C=CC(c3ccccc3)OC2CO)cc1 (configuration not stated)	0%[12.9 µM]	.	.	.	.	.
O=C1CCc2c(ccc3ccccc23)O1	0%	.	.	.	.	.
O=C(N/N=C/c1ccccc1O)c1cccc(C(F)(F)F)c1	-21%	48*	16	-20%	9%	3%
O=C(Nc1cccnc1)c1ccccc1Oc1ccccc1	-26%	-14	3	0%	4%	3%
CC(C)NC(=O)NC(=O)COC(=O)C1(C)CC1(Cl)Cl (configuration not stated)	2%	-2	8	1%	17%	-1%
O=c1cc(COc2ccc(Cl)cc2Cl)nc2scc(-c3ccccc3)n12	.	.	.	2%	.	.
CN(CC(=O)N1CCN(c2ncccn2)CC1)S(=O)(=O)c1ccc(Cl)cc1	2%	11	21*	2%	-18%	12%
C=CCn1c(C)cc(C(=O)COc2ncnc3sccc23)c1C	-7%	120	40*	-1%	10%	-3%
CC(=O)Oc1ccc2occ(C(=O)c3cccs3)c2c1	2%	67*	37*	3%	-27%	1%
Fc1ccc(N/N=C2/CC(c3ccccc3)Oc3ccccc32)c(F)c1 (configuration not stated)	1%	52*	26*	0%	22%	0%
O=C(NCc1ccccc1CN1CCCC1)c1cc2cc(Cl)ccc2o1	.	.	.	-3%	2%	.
CC1(C(=O)Nc2ccc3c(c2)OCCO3)CN(S(C)(=O)=O)CC(=O)N1C1CCCCCC1 (configuration not stated)	.	.	.	.	-10%	.
CCC(C)[C@H](NS(=O)(=O)c1ccc(F)cc1Br)C(=O)OC (some centres not stated)	.	.	.	4%	-1%	.

Screening results deposited in PubChem by National Center for Advancing Translational Sciences (NCATS).
